TEAD-YAP block: TEAD-YAP interaction inhibition. inhibition, % at 9.12 µM. HEK-TIYL cells, TEAD-Gal4/YAP UAS-luciferase luminescence. actives 1.4% (n = 640,000); in the data active = inhibition above about 32%;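 also: 0% = median of test compound wells and 100% = reference inhibitor wells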
GPR151 activ: activates the human receptor GPR151 | Q8TDV0 | PathHunter beta-arrestin GPR151 cells, luminescence | activation, % at 11.2 µM | actives 1% (n = 650,000); in the data active = activation above about 4.9%;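 also: 0% = median of compound wells and 100% = cells with positive control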
FBW7 act: activators of human E3 ligase FBW7; actives 0.13% (n = 650,000); AID 1259310; AlphaScreen FBW7–phospho-cyclin E peptide binding, activator screen; normalized activity (activation), % at 26.1 µM; in the data active = normalized activity above about 1.9%;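 also: purified mutant Fbw7 with reduced substrate affinity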
MITF primary: blocks human microphthalmia-associated transcription factor. O75030. inhibition, % at 2.6 µM. AID 1259374. AlphaScreen MITF homodimerization, bead proximity signal. actives 0.91% (n = 650,000); in the data active = inhibition above about 50%;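 also: 0% = vehicle wells with protein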
Target sequence (O75030 whole entry, looked up): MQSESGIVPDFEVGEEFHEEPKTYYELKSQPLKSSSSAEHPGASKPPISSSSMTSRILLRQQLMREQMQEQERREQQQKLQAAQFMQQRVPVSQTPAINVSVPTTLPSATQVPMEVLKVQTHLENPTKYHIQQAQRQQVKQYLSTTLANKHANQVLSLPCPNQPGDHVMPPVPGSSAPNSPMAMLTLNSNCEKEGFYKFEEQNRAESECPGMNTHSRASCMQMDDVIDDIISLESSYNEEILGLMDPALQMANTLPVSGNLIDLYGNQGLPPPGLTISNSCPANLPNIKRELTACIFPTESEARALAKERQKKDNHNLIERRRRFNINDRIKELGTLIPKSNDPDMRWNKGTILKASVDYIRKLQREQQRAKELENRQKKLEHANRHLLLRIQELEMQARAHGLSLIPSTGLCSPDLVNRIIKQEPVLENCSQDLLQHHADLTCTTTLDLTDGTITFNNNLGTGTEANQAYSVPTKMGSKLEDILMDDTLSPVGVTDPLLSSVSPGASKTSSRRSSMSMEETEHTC
An asterisk follows results filed as active. Only some compounds are listed: those with a hit (about 3.5% of all), similar ones and a draw of the others.

SMILES | TEAD-YAP block | GPR151 activ | FBW7 act | MITF primary
O=C(NCc1cccnc1)C1CC12CCN(Cc1cccs1)CC2 (centres undefined) | 4.1 | -0.3 | 0.1 | 9.8
COc1ccc(NC(=O)COC(=O)CN2C(=O)C3CCCCC3C2=O)c([N+](=O)[O-])c1 (centres undefined) | 8.2 | -0.2 | 0.0 | 6.3
COc1cc(OC)cc(-c2cc3nc4c(c(NCc5cccnc5)n3n2)CCC4)c1 | 44.7* | -0.5 | -0.1 | -3.8
CN(C)c1ccc(C2/C(=C(/O)c3ccc(F)cc3)C(=O)C(=O)N2CCO)cc1 (centres undefined) | 2.3 | -0.5 | 0.2 | 21.9
CC(C)Oc1ccc(NC(=O)c2cccc(Cl)c2)cc1 | -30.4 | -6.7 | 0.1 | -25.3
CCCOc1ccccc1C=C1C(=O)NC(=O)NC1=O | -1.5 | -0.9 | -0.1 | 3.0
COc1ccccc1Nc1nc(Cl)cc(N)c1[N+](=O)[O-] | -1.9 | 2.8 | -0.1 | 14.6
CSc1nc(N)c2c(n1)NC1=C(C(=O)CC(C)(C)C1)C2c1ccncc1 (centres undefined) | -3.6 | -0.8 | 0.1 | 12.4
COC(=O)CCC(=O)NC(=S)Nc1sc(C)c(C)c1C(N)=O | 51.7* | 2.0 | 0.0 | -10.1
Cc1cccc(C)c1NC(=O)C1c2cccc[n+]2CC(=O)N1CCO (centres undefined) | -1.0 | 1.2 | -0.1 | -11.4
Cc1cc(C)n(CCNC2CCN(c3cccc(NC(=O)CC4CCCC4)c3)CC2)n1 | 41.5* | -1.3 | 0.0 | -8.0
COc1ccc(-c2nc(NC3CC3)c3ncn(-c4ccccc4)c3n2)cn1 | 47.6* | -1.0 | 0.3 | 18.5
CC1=C(C(=O)Nc2ccccc2C)C(c2ccco2)C(C#N)=C(SCC(=O)Nc2ccc(C)cc2)N1 (centres undefined) | -15.4 | 1.9 | -0.1 | -10.1
CN(C)S(=O)(=O)N1CCC(Oc2cccc(C(=O)NC3CCCCCC3)c2)CC1 | 44.1* | -0.5 | 0.0 | 16.8
CC(=O)c1ccc(NC(=O)CSc2ccc(F)cc2)cc1 | -34.6 | 0.4 | -0.1 | -0.3
O=C(N/N=C/c1cc(Cl)ccc1O)c1ccco1 | -48.5 | 0.1 | 0.0 | -52.4
COc1cccc(OC)c1OCCOc1ccccc1C | 7.5 | -0.1 | -0.1 | -12.5
COc1cc(/C=N/NC(=S)Nc2cccc(C(=O)O)c2)ccc1O | 32.3* | -1.9 | -0.1 | -3.2
CN1CCCN(Cc2ccc(Cl)c(Cl)c2)CC1 | 8.8 | 0.4 | -0.3 | 31.9
Cc1ccc(S(=O)(=O)Nc2ccccc2/C=N/n2cnnc2)cc1 | 51.0* | 2.2 | 0.0 | 11.3
CCCCCC(=O)N1c2ccccc2NC2=C(C(=O)CC(c3ccc(N(CC)CC)cc3)C2)C1c1ccco1 (centres undefined) | 46.6* | -0.3 | 0.1 | 21.8
COc1ccc(SCCCC(=O)Nc2c3c(nn2C)CCC3)cc1 | 45.2* | -0.1 | 0.1 | 10.2
CCN(CC)C(=O)c1sc(NC(=O)c2ccco2)c(C(=O)OC(C)C)c1C | -4.0 | 1.4 | 0.0 | -2.0
COc1ccc(C2(CC(=O)N(C)CC(O)c3ccccc3)CC(=O)N(C3CC3)C2=O)cc1 (centres undefined) | 4.2 | -1.3 | 0.0 | 9.3
Cc1cccc(NC(=O)N2CCC3(CC2)OCc2ccccc2O3)c1 | 5.4 | -0.4 | -0.1 | -1.6
SMILES | TEAD-YAP block | GPR151 activ | FBW7 act | MITF primary
O=c1[nH]c(=S)n(-c2ccccc2)c(O)c1/C=C1\C=CC=N1 | -7.8 | 0.3 | 0.1 | -6.9
CCC(=O)Nc1ccc(C(=O)NCCC(C)C)cc1 | -3.7 | 0.0 | 0.1 | 5.7
N/C(=N\N=C/c1ccc([N+](=O)[O-])cc1)N/N=C\c1ccc([N+](=O)[O-])cc1 | 0.2 | 0.4 | 4.3* | -16.3
CCCCOC(=O)C1=C(C)N(C)C(=O)NC1c1ccc(Cl)c(Cl)c1 (centres undefined) | -5.3 | 4.3 | 0.0 | -1.3
COC(=O)c1ccccc1S(=O)(=O)N1CCCC(N2CCOCC2)C1 (centres undefined) | 2.5 | -0.3 | -0.2 | -5.8
Cc1ccc(-n2nc3c(c2NC(=O)c2ccc(Cl)c([N+](=O)[O-])c2)CS(=O)(=O)C3)c(C)c1 | 11.3 | 0.0 | 0.8 | 22.1
C[C@H](O)[C@H]1NC(=O)[C@H]2CN(C(=O)Oc3cccc4ccccc34)CCN2C1=O | 4.7 | -0.7 | 0.5 | 15.0
CC(C)(C)c1cc(-c2nc3ccccc3[nH]2)n[nH]1 | 95.8* | -10.4 | -0.1 | -1.5
O=C(Cn1cnc2ccccc21)NCc1cccc(Oc2ccc(F)cc2)c1 | 62.3* | 0.9 | -0.1 | 6.6
COCCCN1C(=O)c2[nH]nc(-c3ccccc3O)c2C1c1ccc(C)cc1 (centres undefined) | 42.6* | -0.9 | 0.0 | -5.8
O=C(NCc1cccnc1)/C(=C\c1ccc(Br)cc1)S(=O)(=O)c1ccccc1 | 85.6* | -0.5 | -0.1 | -5.1
O=C(Nc1ccccc1Cl)c1cc([N+](=O)[O-])ccc1O | 60.4* | -6.3 | 1.1 | 23.4
CC1CCCCN1CCCNc1nc2ccccc2c2nc(-c3cccnc3)nn12 (centres undefined) | 50.2* | -0.3 | 0.5 | 17.9
Cc1ccccc1-n1nc2c(c1NC(=O)c1cc([N+](=O)[O-])ccc1Cl)CSC2 | 74.3* | -0.1 | -0.1 | 11.0
O=C(Nc1sc2c(c1C(=O)O)CCCCC2)c1ccccc1F | 56.4* | -7.9 | 0.2 | 10.9
COc1cc(NC(=O)C2CCCN2S(=O)(=O)c2cccc3cccnc23)cc(OC)c1 (centres undefined) | -22.1 | -1.1 | 0.1 | 13.5
Cc1cccc(NC(=O)CC2S/C(=N/c3nc4ccccc4s3)N(C)C2=O)c1 (centres undefined) | -5.2 | 3.0 | -0.1 | -0.3
COc1cc(SC)ccc1C(=O)Nc1nc2ccc(S(C)(=O)=O)cc2s1 | 46.5* | -1.1 | 0.1 | 5.4
CC(NC(=O)CCl)C1COc2ccccc2O1 (centres undefined) | 36.7* | 0.3 | -0.4 | 0.8
Cc1sc2nc3ccc(N4CCN(C)CC4)nn3c(=O)c2c1C | -3.5 | 1.4 | 0.8 | 0.1
CCOc1ccc(NC(=O)CSc2nc3ccccc3c(=O)n2NC(=O)c2ccc(OC)cc2)cc1 | 54.0* | 1.6 | 0.0 | 6.6
C=CC(=O)Nc1ccc(Br)c(C)c1 | 62.3* | -1.2 | 0.1 | 3.7
Cc1nc(N(C)c2ccc(C(C)C)cc2)c2c(C)c(C(=O)NC(C)C)sc2n1 | 3.1 | 0.4 | -0.2 | -2.7
Clc1ccc(-n2cc(-c3ccccc3)c3c(NCCC4=CCCCC4)ncnc32)cc1 | 4.3 | 0.6 | 0.7 | 14.4
CCOc1ccc(C(=O)/C=C/c2cc(OC)c(OC)c(OC)c2)cc1 | 39.7* | 2.4 | -0.1 | 10.0
SMILES | TEAD-YAP block | GPR151 activ | FBW7 act | MITF primary
CCN(CC)S(=O)(=O)c1cccc(C(=O)Nc2ccc(O)cc2)c1 | 48.1* | -1.9 | 0.2 | 5.5
Cc1nn(C2CCS(=O)(=O)C2)c(Cl)c1/C=C/c1nc2ccccc2s1 (centres undefined) | 94.7* | -4.8 | -0.1 | -11.1
Cc1ccc(S(=O)(=O)Nc2ccc3c(c2)C(=O)NC3=O)c(C)c1 | 4.3 | 0.2 | 0.0 | 14.9
COc1ccc2oc(=O)c(C(=O)Nc3ccc(C)cc3Br)cc2c1 | 1.2 | 0.8 | -0.1 | -0.8
CCOc1ccc(/C=C/C(=O)Nc2ncc(Cc3ccc(C)cc3)s2)cc1 | 3.3 | 0.9 | -0.1 | -3.3
O=C1NCC(O)=C1C=Nc1ccc(O)cc1 | 5.0 | 0.2 | 0.2 | 15.0

Source: PubChem
